PubChem BioAssay AID1159580 (chemical genetic matrix, 2015)
Hit rate of the full screen: of about 5,500 compounds, about 2,000 (36%) were called active. Another 18% or so got no clear call; they are omitted. The list shows a part of the results. Values without a mark were called inactive. Cut-off read from the data, not from the text of the source: active = normalized growth mostly below about 0.91 (no sharp cut-off); inconclusive = no clear call, values can overlap the other calls; inactive = mostly above about 0.92.

Assay: chemical genetic growth profiling, strain panel (AID 1159580);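 note: tested at 20 µM; growth read once vehicle control cultures reached saturation at 30 °C; 1 = growth at the plate median or of vehicle wells; lower values mean less growth of the strain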
Details: S. cerevisiae deletion strains, growth OD

Work on `COc1cccc(-c2cc(=O)c3ccc(OC)cc3o2)c1` yielded a normalized growth (locus YAL013W, strain DEP1, hits give low values) of 0.93, a normalized growth (locus YAL021C, strain ccr4, hits give low values) of 0.964 and a normalized growth (locus YAL026C, strain drs2, hits give low values) of 0.936. For the same compound, the normalized growth (locus YAL030W, strain snc1, hits give low values) was 0.943, the normalized growth (locus YBL061C, strain skt5, hits give low values) was 0.929 and the normalized growth (locus YBR009C, strain hhf1, hits give low values) was 0.891 (active). The normalized growth (locus YBR021W, strain FUR4, hits give low values) was 0.942, the normalized growth (locus YBR023C, strain chs3, hits give low values) was 0.897 (active) and the normalized growth (locus YBR171W, strain sec66, hits give low values) was 0.916. It also gave a normalized growth (locus YBR229C, strain ROT2, hits give low values) of 0.959, a normalized growth (locus YBR231C, strain swc5, hits give low values) of 0.922 and a normalized growth (locus YBR279W, strain paf1, hits give low values) of 0.944. The normalized growth (locus YCL011C, strain gbp2, hits give low values) was 0.938, the normalized growth (locus YCL016C, strain dcc1, hits give low values) was 0.96 and the normalized growth (locus YCL061C, strain MRC1, hits give low values) was 0.944. It also gave a normalized growth (locus YCL069W, strain vba3, hits give low values) of 0.947, a normalized growth (locus YCR088W, strain abp1, hits give low values) of 0.938 and a normalized growth (locus YDL005C, strain med2, hits give low values) of 0.973. It also gave a normalized growth (locus YDL035C, strain GPR1, hits give low values) of 0.922, a normalized growth (locus YDL040C, strain nat1, hits give low values) of 0.948 and a normalized growth (locus YDL074C, strain BRE1, hits give low values) of 0.837. For the same compound, the normalized growth (locus YDL101C, strain DUN1, hits give low values) was 0.954, the normalized growth (locus YDL134C, strain PPH21, hits give low values) was 0.978 and the normalized growth (locus YDL185W, strain tfp1, hits give low values) was 0.978. It also gave a normalized growth (locus YDL192W, strain arf1, hits give low values) of 1.04, a normalized growth (locus YDR001C, strain nth1, hits give low values) of 0.935 and a normalized growth (locus YDR069C, strain doa4, hits give low values) of 0.96. The normalized growth (locus YDR101C, strain arx1, hits give low values) was 1.04, the normalized growth (locus YDR137W, strain rgp1, hits give low values) was 0.929 and the normalized growth (locus YDR150W, strain NUM1, hits give low values) was 0.951. For the same compound, the normalized growth (locus YDR159W, strain sac3, hits give low values) was 0.921, the normalized growth (locus YDR162C, strain NBP2, hits give low values) was 0.926 and the normalized growth (locus YDR195W, strain ref2) was 1.05. It also gave a normalized growth (locus YDR297W, strain sur2, hits give low values) of 0.955, a normalized growth (locus YDR318W, strain mcm21, hits give low values) of 0.972 and a normalized growth (locus YDR334W, strain swr1, hits give low values) of 0.943. For the same compound, the normalized growth (locus YDR335W, strain msn5, hits give low values) was 0.965, the normalized growth (locus YDR388W, hits give low values) was 1.04 and the normalized growth (locus YDR392W, strain spt3, hits give low values) was 0.623 (active). The normalized growth (locus YDR502C, strain sam2, hits give low values) was 1.04, the normalized growth (locus YEL003W, strain gim4, hits give low values) was 0.962 and the normalized growth (locus YEL037C, strain rad23, hits give low values) was 0.952. The normalized growth (locus YEL061C, strain CIN8 (second series), hits give low values) was 0.958, the normalized growth (locus YEL061C, strain CIN8, hits give low values) was 0.964 and the normalized growth (locus YER015W, strain faa2, hits give low values) was 0.953. The normalized growth (locus YER016W, strain bim1, hits give low values) was 0.952, the normalized growth (locus YER110C, hits give low values) was 1.16 [resistant] (active) and the normalized growth (locus YER111C, strain swi4, hits give low values) was 0.957. For the same compound, the normalized growth (locus YER155C, strain BEM2 (second series), hits give low values) was 0.699 (active), the normalized growth (locus YER155C, strain BEM2, hits give low values) was 1.06 and the normalized growth (locus YER167W, strain BCK2, hits give low values) was 0.907. It also gave a normalized growth (locus YFR010W, strain ubp6, hits give low values) of 0.961, a normalized growth (locus YGL078C, strain dbp3, hits give low values) of 1.05 and a normalized growth (locus YGL086W, strain mad1, hits give low values) of 0.934. It also gave a normalized growth (locus YGL167C, strain pmr1, hits give low values) of 0.938, a normalized growth (locus YGL173C, strain kem1, hits give low values) of 0.966 and a normalized growth (locus YGL227W, strain vid30, hits give low values) of 0.946. The normalized growth (locus YGL240W, strain doc1, hits give low values) was 0.837 (active), the normalized growth (locus YGL248W, strain PDE1, hits give low values) was 0.946 and the normalized growth (locus YGL253W, strain hxk2, hits give low values) was 0.903 (active). The normalized growth (locus YGR078C, strain PAC10, hits give low values) was 0.945, the normalized growth (locus YGR135W, strain pre9, hits give low values) was 1.08 and the normalized growth (locus YGR229C, strain SMI1, hits give low values) was 0.722 (active). The normalized growth (locus YGR252W, strain gcn5, hits give low values) was 0.884, the normalized growth (locus YHR013C, strain ard1, hits give low values) was 0.852 and the normalized growth (locus YHR027C, strain rpn1, hits give low values) was 0.968. For the same compound, the normalized growth (locus YHR030C, strain SLT2, hits give low values) was 0.82 (active), the normalized growth (locus YHR079C, strain IRE1 (second series), hits give low values) was 1.08 [resistant] (active) and the normalized growth (locus YHR094C, strain hxt1, hits give low values) was 1.15 [resistant] (active). The normalized growth (locus YHR129C, strain ARP1, hits give low values) was 1.03, the normalized growth (locus YHR142W, strain chs7, hits give low values) was 0.793 (active) and the normalized growth (locus YHR200W, strain rpn10, hits give low values) was 1.04. The normalized growth (locus YIL066C, strain RNR3, hits give low values) was 0.961, the normalized growth (locus YIL073C, strain SPO22, hits give low values) was 0.834 and the normalized growth (locus YIL125W, strain kgd1, hits give low values) was 0.964. The normalized growth (locus YIR030C, strain dcg1, hits give low values) was 1.14 [resistant] (active), the normalized growth (locus YJL092W, strain hpr5, hits give low values) was 0.954 and the normalized growth (locus YJL095W, strain BCK1 (second series), hits give low values) was 0.916 (active). The normalized growth (locus YJL095W, strain BCK1, hits give low values) was 0.656 (active), the normalized growth (locus YJL115W, strain asf1, hits give low values) was 0.954 and the normalized growth (locus YJL129C, strain trk1, hits give low values) was 0.95. The normalized growth (locus YJL134W, strain LCB3, hits give low values) was 0.965, the normalized growth (locus YJL154C, strain vps35, hits give low values) was 0.959 and the normalized growth (locus YJL164C, strain tpk1, hits give low values) was 0.928. It also gave a normalized growth (locus YJL166W, strain qcr8, hits give low values) of 0.905, a normalized growth (locus YJL168C, strain set2, hits give low values) of 1.04 and a normalized growth (locus YJL187C, strain SWE1 (second series), hits give low values) of 0.942. The normalized growth (locus YJL187C, strain SWE1, hits give low values) was 0.949.
